Experimental data taken from PubChem BioAssay AID777 (Sanford-Burnham Center for Chemical Genomics, 2007).
Out of some 96,000 compounds screened, about 19,000 (20%) were called active.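 The calls were made as follows: active = blocking of liver enzyme CYP2C9 beyond about 50% at 5 µM (limit read from the data); inactive = the rest.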 A selection follows.

biological target: Cytochrome P450 2C9 (Homo sapiens) (UniProt P11712); assay: blockers of cytochrome P450 2C9 activity – biochemical, luminescence, ADME assay, primary screen (AID 777); details: CYP2C9 Supersomes, luciferin-H conversion, at 5 µM, active compounds read high
Sequence (P11712 whole entry, looked up): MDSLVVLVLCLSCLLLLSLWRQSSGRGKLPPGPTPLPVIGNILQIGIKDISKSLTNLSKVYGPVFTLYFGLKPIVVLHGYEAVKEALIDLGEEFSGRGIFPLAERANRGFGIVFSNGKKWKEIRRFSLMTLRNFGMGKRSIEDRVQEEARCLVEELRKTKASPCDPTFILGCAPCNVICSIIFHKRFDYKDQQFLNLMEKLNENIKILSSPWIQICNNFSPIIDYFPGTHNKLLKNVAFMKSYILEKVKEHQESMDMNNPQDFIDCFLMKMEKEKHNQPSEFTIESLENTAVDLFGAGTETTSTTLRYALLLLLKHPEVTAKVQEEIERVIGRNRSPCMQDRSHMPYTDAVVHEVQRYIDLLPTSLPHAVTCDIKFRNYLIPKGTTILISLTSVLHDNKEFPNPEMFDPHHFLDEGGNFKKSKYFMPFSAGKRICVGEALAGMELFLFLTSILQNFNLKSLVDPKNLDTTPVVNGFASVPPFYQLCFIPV

Question: Which inhibition does the source give for `O=C(Nc1cccn(Cc2c(Cl)cccc2Cl)c1=O)c1ccc(Cl)cc1` here?
Answer: 71.8% (active)

Question: For `CCOc1ccccc1C(=O)NCCCn1ccnc1`, which inhibition is on record?
Answer: 65.1% (active)

Question: For `CCC(=O)N1c2ccc(S(=O)(=O)CCC(=O)N3CCN(c4ccccc4)CC3)cc2CC1C` (stereo not drawn), which inhibition is on record?
Answer: 49% (inactive)

Question: For `COc1ccc(-c2noc(-c3cccc(OC)c3OC)n2)cc1OC`, which inhibition is on record?
Answer: -101% (inactive)

Question: With `COc1cccc(C(=O)Nc2c3c(nn2-c2cccc(C)c2C)CS(=O)(=O)C3)c1OC` as the compound, how does the inhibition read?
Answer: -6.7% (inactive)

Question: For `FC(F)(F)c1cc(-c2ccco2)nc(NCc2ccc(Cl)cc2)n1`, which inhibition is on record?
Answer: 97.5% (active)

Question: `COc1cc(-c2noc(C3CCCN(S(=O)(=O)c4cccc(Cl)c4)C3)n2)cc(OC)c1OC` (stereo not drawn) was tested. Which inhibition did it give?
Answer: 85.3% (active)

Question: With `CCn1c(-c2ccoc2C)n[nH]c1=S` as the compound, how does the inhibition read?
Answer: 2.9% (inactive)

Question: How did the inhibition turn out when `Cc1cc(=O)oc(C)c1C(=O)N1CCCCC1` was run?
Answer: 4.9% (inactive)

Question: `O=C(CCC(=O)OCc1cccc(C(=O)Oc2ccccc2)c1)Nc1cccc2ccccc12` was tested. Which inhibition did it give?
Answer: 95.5% (active)

Question: For `COc1ccc(N2C(=O)CCC(C(=O)Nc3ccccn3)C2c2ccc(OC)c(OC)c2)cc1` (stereo not drawn), which inhibition is on record?
Answer: 2.6% (inactive)

Question: `CN(C(=O)CC(NC(=O)c1ccccc1)(c1ccccc1)c1ccccc1)c1ccccc1` was tested. Which inhibition did it give?
Answer: 21.9% (inactive)

Question: Which inhibition does the source give for `C=CCNc1nc(C)nc(OC)n1` here?
Answer: -13.4% (inactive)

Question: How did the inhibition turn out when `CCc1cc(C(c2ccccc2OC)N2CCOCC2)c(NC(=O)c2ccccc2)s1` (stereo not drawn) was run?
Answer: 85.2% (active)

Question: `Cc1nn(C)cc1/C=C1\CCC/C(=C\c2cn(C)nc2C)C1=O` was tested. Which inhibition did it give?
Answer: -46.5% (inactive)

Question: With `CCOC(=O)C1CN(S(=O)(=O)c2ccc(F)cc2)C1` as the compound, how does the inhibition read?
Answer: 8.2% (inactive)

Question: Which inhibition does the source give for `O=C(Nc1ccc(Oc2ccccc2)cc1)c1ccco1` here?
Answer: 24.3% (inactive)

Question: For `COc1cc(Br)cc(/C=N/c2ncn[nH]2)c1O`, which inhibition is on record?
Answer: 1% (inactive)

Question: Which inhibition does the source give for `O=C(Nc1ccn(Cc2ccc(F)cc2)n1)c1ccncc1` here?
Answer: 92.9% (active)

Question: `O=C1CC(c2ccccc2)C(=O)N1c1cccc(O)c1` (stereo not drawn) was tested. Which inhibition did it give?
Answer: 45% (inactive)

Question: `N#Cc1nc(-c2ccc(OCc3ccccc3)cc2)oc1NCCCN1CCOCC1` was tested. Which inhibition did it give?
Answer: 41% (inactive)

Question: Which inhibition does the source give for `CCN(CC)S(=O)(=O)c1cc(C(=O)Nc2ccccn2)ccc1C` here?
Answer: 38.8% (inactive)

Question: With `Cc1ccc(S(=O)(=O)N(CC(=O)N/N=C/c2ccc(F)cc2)c2cccc3cccnc23)cc1` as the compound, how does the inhibition read?
Answer: 9.7% (inactive)

Question: How did the inhibition turn out when `O=C(OCCO)c1cc(Cl)c(C(=O)OCCO)cc1Cl` was run?
Answer: 48.4% (inactive)

Question: Which inhibition does the source give for `CC(C)c1nc2ccc(C(=O)O)cc2[nH]1` here?
Answer: 5.8% (inactive)

Question: How did the inhibition turn out when `COCCn1nnnc1CN1CCC(NC(=O)Nc2cccc(OC)c2)CC1` was run?
Answer: -12.7% (inactive)

Question: With `COCCNC(=O)COc1ccccc1C` as the compound, how does the inhibition read?
Answer: 4.4% (inactive)

Question: With `O=C(CN1CCOCC1)N1CCCc2c1c(=O)oc1ccc(OCc3ccccc3)cc21` as the compound, how does the inhibition read?
Answer: 72.5% (active)

Question: Which inhibition does the source give for `CCCCOC(=O)c1[nH]c(C)c(C(=O)OC)c1C` here?
Answer: 61.2% (active)

Question: For `CCCCCCCC(=O)NC(Nc1ccccc1OC)C(Cl)(Cl)Cl` (stereo not drawn), which inhibition is on record?
Answer: 12.1% (inactive)

Question: `N#CCSc1nc2c(c(=O)n1Cc1ccccc1)C1(CCCC1)Cc1ccccc1-2` was tested. Which inhibition did it give?
Answer: 36.9% (inactive)

Question: How did the inhibition turn out when `CCOC(=O)COc1ccc(Cl)cc1C1NC(=O)NC(C)=C1C(C)=O` (stereo not drawn) was run?
Answer: 44.9% (inactive)

Question: With `CC(=O)Nc1ccc(NC(=O)CSCc2cnn(-c3ccccc3)c2-n2cccc2)cc1` as the compound, how does the inhibition read?
Answer: 86.6% (active)

Question: Which inhibition does the source give for `CC(=O)c1cc(C#N)c(SCC(=O)C(C)(C)C)nc1C` here?
Answer: 22.5% (inactive)

Question: How did the inhibition turn out when `O=[N+]([O-])c1ccccc1NCc1ccc(Cl)cc1` was run?
Answer: 18% (inactive)

Question: With `CN(c1ccc(C(=O)NCc2ccccn2)cc1)S(C)(=O)=O` as the compound, how does the inhibition read?
Answer: -10.8% (inactive)

Question: Which inhibition does the source give for `COc1ccc(N2C(=O)CCC(C(=O)N(C)C3CCCCC3)C2c2ccc(OC)c(OC)c2)cc1` (stereo not drawn) here?
Answer: 10.7% (inactive)

Question: Which inhibition does the source give for `CCOC(=O)c1cnn(Cc2ccccc2Cl)c1N` here?
Answer: 22% (inactive)

Question: Which inhibition does the source give for `CCSc1nnc(NC(=O)Cc2ccccc2OC)s1` here?
Answer: 42.4% (inactive)

Question: With `COc1ccc(CNC2CCCCC2)cc1` as the compound, how does the inhibition read?
Answer: 2.3% (inactive)

Question: Which inhibition does the source give for `Cc1ccc(OC(=O)c2cc3ccccc3o2)cc1` here?
Answer: -2.9% (inactive)

Question: With `COc1ccc(C(=O)Nc2ccc(S(=O)(=O)NC(C)C)cc2)cc1` as the compound, how does the inhibition read?
Answer: 34.1% (inactive)

Question: For `CCC(C)NC(=O)c1c(N)n(/N=C/c2cccs2)c2nc3ccccc3nc12` (stereo not drawn), which inhibition is on record?
Answer: 17.2% (inactive)

Question: Which inhibition does the source give for `Cc1ccc(S(=O)(=O)n2cnc3ccccc32)c(C)c1` here?
Answer: -7.6% (inactive)

Question: For `c1csc(CN2CCN(Cc3cccs3)C2c2cccs2)c1`, which inhibition is on record?
Answer: -9% (inactive)

Question: `CCC(=O)N1CCc2cc(S(=O)(=O)NC(C(=O)N3CCc4ccccc4C3)C(C)C)ccc21` (stereo not drawn) was tested. Which inhibition did it give?
Answer: 27% (inactive)

Question: How did the inhibition turn out when `O=S(=O)(c1cccc(S(=O)(=O)N2CCC(n3nnc4ccccc43)CC2)c1)N1CCCCC1` was run?
Answer: 88.3% (active)

Question: For `CCOC(=O)C1CCCN(C(=O)c2ccc(CS(=O)(=O)c3ccc(Br)cc3)o2)C1` (stereo not drawn), which inhibition is on record?
Answer: 49.8% (inactive)
